The record followed here is ChEMBL document CHEMBL3988442, “University of Dundee, Small-Polar-MMV Screening Library” (2021).

Among all 48,000 compounds or so, about 13,000 (27%) showed an effect of 50% or more. The list shows a part of the results.

The assay relates to Wolbachia pipientis. The experiment in a line: Anti-Wolbachia Cell-Based Screen. Details: scale not given: in the data most compounds retested in dose-response had high values. Format: functional. As to conditions: 5 µM.
Regarding `Cn1ccnc1CN1C(=O)CO[C@H]2CN(Cc3ccc(F)c(F)c3)C[C@H]21`, the “Percent Effect” value is 5.068%. `CC(C)N(CCO)C(=O)C1CCC(=O)N(CCc2ccc(Cl)cc2)C1` (stereo unspecified): the “Percent Effect” value is given as -6.406%. For `CNC(=O)CCNC(=O)c1ccccc1N1CCOCC1` the value was -6.711%; for `CCn1cnnc1C1CCN(C(=O)c2cnc(C3CC3)s2)CC1`, -9.527%; for `CC(C)N(C)[C@@H]1CCN(c2ncccn2)[C@H]1Cc1ccncc1.O=C(O)C(F)(F)F.O=C(O)C(F)(F)F`, -5.254%.

In the case of `CC(C)(C)OC(=O)NCC1CCCCN1Cc1ccncc1` (stereo unspecified), the “Percent Effect” value stood at -3.492%. For `CCc1ccc(CN2CCC(CNS(=O)(=O)C3CC3)C2)nc1` (stereo unspecified), the “Percent Effect” value is listed as -5.185%.

As to `O=C(O)C(F)(F)F.O=C(c1ccsc1)N1CCO[C@@H]2CN(Cc3ccccn3)CC[C@@H]2C1`, the “Percent Effect” value amounted to 3.038%. For `Cc1nc2n(n1)CC(NCC(=O)NCC1(c3ccccc3)CC1)CC2` (stereo unspecified) the value was -4.512%. Under `CC1CCN(Cn2nc(-c3ccc(F)cc3)oc2=O)CC1` stands 4.807%. With `CCN(CC)Cc1cnc2n1CCN(C1CCOC1)CC2` (stereo unspecified), the “Percent Effect” value is listed as -1.376%. For `Cc1nnc(Cn2cc(I)cc(C)c2=O)o1` the value was 62.5%; for `Cc1nc2c(c(Nc3ccccn3)n1)CN(S(C)(=O)=O)CC2`, 109%.

Regarding `O=C1CC(N(C(=O)c2ccc(-n3cccc3)cc2)C2CC2)C(=O)N1` (stereo unspecified), the “Percent Effect” value is recorded as -5.765%.

For `CCOC(=O)c1nc(CN2CCN(C(=O)NC3CCCCC3)CC2)cs1`, the “Percent Effect” value is given as 0.1108%.

As to `O=C(O)C(F)(F)F.O=C(O)C(F)(F)F.O=C(c1ccncc1F)N1Cc2nc(CN3CCCCC3)oc2C1`, the “Percent Effect” value is -18.26%. Under `Cc1ncccc1C(=O)Nc1cccc2c1C(=O)NC2` stands -1.694%. For `O=C(c1ccccn1)N1CCC(Nc2cccnn2)CC1` the value was 18.78%. For `Cc1cccn2c(CNC(C)CCn3cccn3)cnc12` (stereo unspecified) the value was -12.69%; for `COc1cc(OC)c2c(=O)oc(CC(O)CC(C)=O)cc2c1` (stereo unspecified), 8.997%; for `Cc1cnc(-c2nc(O)c3c(n2)CN(C(=O)C2CCCC2)CC3)cn1`, 133.6%. Take `Cc1ccccc1C1(C(=O)NCCN2CCCC2)CCOCC1`: the “Percent Effect” value is given as 3.645%. On to `CN(C)CCOCC1CN(C(=O)c2cccnc2)Cc2ccnn2C1` (stereo unspecified), for which the “Percent Effect” value stood at -7.083%. For `CCc1ncc(C(=O)N(C)Cc2cc(-c3ccncc3)no2)cn1` the value was -12.94%. In the case of `CC(=O)NCCNC(=O)c1cnc(C(C)(C)C)s1`, the “Percent Effect” value was 109.1%. Under `CC(C)(C)C(=O)NCCNCc1ccc(Cl)c2cccnc12` stands -7.376%; under `O=C(O)C(F)(F)F.O=C(O)C(F)(F)F.c1ccc(CN2CCc3ncnc(-c4ccncc4)c3CC2)nc1`, -25.56%; under `CNc1cccc(C2CN(C(=O)CNS(C)(=O)=O)CCO2)n1` (stereo unspecified), 125.9%.

As for `COc1ccc(F)c(-c2cc(NCCO)nc(N)n2)c1`, the “Percent Effect” value is on record as -1.904%. As for `CCN(C(=O)CN(C)C(c1cccc(F)c1)c1ccccn1)C1CC1` (stereo unspecified), the “Percent Effect” value came out at 13.51%. For `COCC1CC2(CCN(C(=O)c3cccc(C)c3)CC2)CO1` (stereo unspecified) the value was -11.23%. Under `CCN1CC(COC(C)(C)C)Oc2ccncc2S1(=O)=O` (stereo unspecified) stands 103.5%; under `CSCC[C@H](N)C(=O)NCc1cc2n(n1)CCCN(C1CCCCC1)C2`, -4.094%; under `CO[C@@H]1CC[C@H]2[C@H]1OCCN2C(=O)c1ccc(C)nc1.O=C(O)C(F)(F)F`, 2.504%. For `COCCN1CCCC(O)(CN2CCN(c3ccncc3C)CC2)C1=O` (stereo unspecified) the value was -3.963%; for `Cc1ccccc1CN(C)C(=O)c1ccoc1`, -7.893%; for `O=C(NCc1ccccc1)NCc1nc(-c2ccncc2)n[nH]1`, 100.9%. Take `NC(=O)C1(c2cnccn2)CCCN1Cc1ccc(Cl)c(F)c1` (stereo unspecified): the “Percent Effect” value is on record as 137%. Under `CC(=O)NCc1ccc(C(=O)N2CCCC2c2cnn(C)c2)o1` (stereo unspecified) stands 4.332%. Consider `Cn1c(CCNC(=O)Nc2cn[nH]c2)nc2ccc(F)cc21`, for which the “Percent Effect” value is listed as -27.77%.

`COc1ccc(N2CCN(CC[C@H](O)c3ccccc3)CC2=O)cc1`: the “Percent Effect” value is given as -22.52%. Consider `CCN(c1ccccc1C(=O)O)S(=O)(=O)c1cccc2cccnc12`, for which the “Percent Effect” value is reported as -1.145%. Under `CCCC(=O)N1CCN(c2cc(-n3cnc(C)c3C)nc(C)n2)CC1` stands -4.899%; under `CN1CCCN(c2cnn(Cc3ccncc3)c(=O)c2)CC1`, -30.12%.

For `COc1nn(C)cc1C(=O)N1CCC(c2ccccc2)C1` (stereo unspecified), the “Percent Effect” value is reported as 121.1%. Consider `CC(C)(C)C(=O)NCCC(=O)NS(=O)(=O)c1cccc(C#N)c1`, for which the “Percent Effect” value is -5.738%. For `O=C(NCc1ccncc1)C1CN(c2nc3ccccc3s2)CCN1` (stereo unspecified) the value was 6.015%; for `CN(C)C1(C(=O)NC2CCC(Oc3ccccc3C#N)CC2)CCC1` (stereo unspecified), -18.62%; for `Cc1nccn1CCCC(=O)N1CCCN(c2cccnn2)CC1`, 66.22%. Under `O=C(CS(=O)(=O)Cc1ccc(F)cc1)NC1CCCCNC1=O` (stereo unspecified) stands 104.6%. Under `O=C(NCCSC1CCCC1)c1cc(C2CC2)on1` stands 6.284%; under `CCN(CC)S(=O)(=O)c1cc(NC(=O)CCc2cscn2)ccc1C`, -4.761%; under `Cc1cccc(C(C(=O)NCc2nc(-c3ncccn3)no2)N(C)C)c1` (stereo unspecified), -6.766%. Take `CCN(Cc1nonc1C)C(=O)c1cnccn1`: the “Percent Effect” value is given as -6.24%. Under `Cc1ccc(S(=O)(=O)N2CCOc3ccccc32)cc1C(N)=O` stands 5.411%. Under `CC(C)(C)n1ncc2c(=O)n(CC(=O)NCc3ccccc3Cl)cnc21` stands 3.164%; under `CN(C(=O)Cn1nc(-c2ccc(F)cc2)oc1=O)C1CCS(=O)(=O)C1` (stereo unspecified), -25.19%.

For `CNC(=O)C1CN(C(=O)COc2ccccc2)Cc2cn(C)nc21` (stereo unspecified), the “Percent Effect” value amounted to 122.8%. Under `COc1ccc(-c2n[nH]c(C)c2CC(=O)N2CCOCC2)cc1` stands 82.2%; under `CN(Cc1cccc(F)c1)C(=O)CN1CCCC1CCc1ccccc1` (stereo unspecified), -6.226%. As for `CN(C)S(=O)(=O)N1CCCC(c2nccn2Cc2cccnc2)C1` (stereo unspecified), the “Percent Effect” value is listed as -1.241%. Under `CCOC(=O)c1coc(N2CCC(N3CCC(O)CC3)CC2)n1` stands -0.9238%. Under `CN(Cc1ccco1)C(=O)NCc1ccnc(SC(C)(C)C)c1` stands 12.7%; under `CC(C)[C@H](N)CC(=O)Nc1nc(-c2cnc(N3CCOCC3)nc2)cs1.Cl`, 116.3%; under `Cn1cccc1C(=O)N1C[C@H]2CN(CC3CC3)C(=O)[C@H]2C1`, -15.38%. For `CC(C)[C@H]1CN(c2ccnc(N)n2)C[C@@H]1NC(=O)C1(C#N)CCOCC1`, the “Percent Effect” value was found to be 89.33%. Under `Cc1nn(C)c2nc(N(Cc3cnn(C)c3)C3CCCCC3)sc12` stands -14.1%. For `COCC(=O)N1CCN(c2cc(C)nc(C3CCCN3C(C)=O)c2)CC1` (stereo unspecified) the value was 105.4%; for `N#Cc1ccc(N2CCN(c3cnccn3)CC2)c(C(F)(F)F)c1`, -6.859%.

For `Cn1ncc(N2CCC(CNC(=O)[C@@H](N)C3CCCCC3)CC2)cc1=O`, the “Percent Effect” value is given as -13.96%. For `CCOCC(=O)Nc1ccc(N2CCSCC2)cc1C` the value was -9.938%; for `CCOc1ccc(N2CCCN=C2NC(=O)c2cccc(Cl)c2)cc1`, -0.7192%. Under `Cc1cc(N2CCC(c3nccn3Cc3cscn3)CC2)ccn1` stands -23.28%; under `COc1cccc(S(=O)(=O)CCN2CCCN(C(C)=O)CC2)c1`, -4.305%; under `CC1(C(=O)NCCN2CCCCC2)CCCN1C(=O)c1ccccc1` (stereo unspecified), 0.8057%. Under `CNS(=O)(=O)c1ccc(C(=O)N2CCCC2c2ccncc2)o1` (stereo unspecified) stands 101.5%; under `CC(C)c1nnc(NC(=O)CSCc2cc(=O)n3ccccc3n2)s1`, 114.5%; under `CNS(=O)(=O)c1cccc(C(C)NCc2ccc(C)o2)c1` (stereo unspecified), -6.612%. As to `Cc1cccc(S(=O)(=O)N2C[C@H]3C[C@H](C(=O)NCC4CC4)[C@@H](C2)O3)c1`, the “Percent Effect” value came out at -9.673%. Under `Cc1ccc(C(C)(O)CNC(=O)c2sccc2Br)o1` (stereo unspecified) stands 16.11%; under `CC(C)COc1cncc(NCCc2nnc3ccccn23)n1`, 6.284%; under `Cc1cnn(CC2CCCCN2C(=O)c2ccc(C#N)c(C)n2)c1` (stereo unspecified), 2.901%. Under `CCC1CN(C(=O)c2ccc(Cl)cc2O)CCN1C(C)C` (stereo unspecified) stands -0.08814%; under `CN(c1ncc(S(N)(=O)=O)s1)C1CCc2ccccc2C1` (stereo unspecified), 1.957%. Under `Cc1ccc2[nH]c3c(c2c1)CN(C(=O)CN(C)CC1OCCO1)CC3` stands 95.71%. On to `O=C1OCCCN1Cc1nc(-c2ccc(N3CCCCC3)cc2)no1`, for which the “Percent Effect” value is given as -4.946%. For `O=C(c1cc(C2CC2)[nH]n1)N1CCN(Cc2ccsc2)CC1` the value was -9.211%; for `CS(=O)(=O)c1snnc1C1CCN(Cc2ccncc2)CC1`, -7.486%; for `CNc1nc2c(c(C(=O)N3CCCC3)n1)CN(Cc1cc(C)no1)CC2`, 97.24%. Turning to `Cc1nccn1CCCN1CCC2(CCC(=O)N(CC3CC3)C2)CC1`, the “Percent Effect” value came out at 94.75%. Regarding `CC(=O)N(C)C1CCN(C(=O)c2cccc3c2ccn3C)CC1`, the “Percent Effect” value is recorded as 129.7%. For `Cc1ccc(N2CCCc3sc(C(=O)NCC4CCCO4)nc32)nn1` (stereo unspecified) the value was 101.4%. In the case of `CCN(CC(=O)Nc1c(C)nn(C)c1C)CC(O)c1ccc(C)cc1` (stereo unspecified), the “Percent Effect” value is listed as 2.184%. Under `COc1ccccc1OC1CN(C(=O)Cc2c(C)nc3ccccn23)C1` stands -17.73%. Under `COc1c(C2CCCN2CC(=O)Nc2nc(C)cs2)c(C)nn1C` (stereo unspecified) stands -2.535%; under `CCCOCCN1CCc2[nH]c(-c3ccc(OC)cc3)nc2C1`, 0.5641%. For `COCc1nc(C(=O)N2CCCC2Cn2cc(C)cn2)cs1` (stereo unspecified) the value was 115.1%; for `Cc1csc(N2CCN(C(=O)c3cc(C4CC4)[nH]n3)CC2)n1`, -15.84%; for `O=C(c1cnc(NCc2cccnc2)c(Cl)c1)N1CCCCC1`, 2.275%.

In the case of `COc1ccccc1-c1ncc(CN2C[C@H](O)[C@@H](N3CCCC3)C2)s1`, the “Percent Effect” value is listed as 6.619%. Under `COCCN(C)C(C)c1cccc(S(N)(=O)=O)c1` (stereo unspecified) stands 128.5%.
